Compound activity deposited in PubChem BioAssay by NMMLSC.
GRK2 aptamer HTS – compounds blocking aptamer binding on GRK2 – biochemical, human GRK2, bead flow cytometry, HTS, primary screen; FAM-aptamer displacement from GRK2; inhibition of aptamer binding, % at 10 µM; 0.59% of 330,000 active;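 active = inhibition of aptamer binding above 40%, roughly 3 SD of noise, on plates passing a quality check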;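 also: median bead fluorescence of bound FAM aptamer so fluorescent compounds give negative values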
Target sequence (P25098 whole entry, looked up): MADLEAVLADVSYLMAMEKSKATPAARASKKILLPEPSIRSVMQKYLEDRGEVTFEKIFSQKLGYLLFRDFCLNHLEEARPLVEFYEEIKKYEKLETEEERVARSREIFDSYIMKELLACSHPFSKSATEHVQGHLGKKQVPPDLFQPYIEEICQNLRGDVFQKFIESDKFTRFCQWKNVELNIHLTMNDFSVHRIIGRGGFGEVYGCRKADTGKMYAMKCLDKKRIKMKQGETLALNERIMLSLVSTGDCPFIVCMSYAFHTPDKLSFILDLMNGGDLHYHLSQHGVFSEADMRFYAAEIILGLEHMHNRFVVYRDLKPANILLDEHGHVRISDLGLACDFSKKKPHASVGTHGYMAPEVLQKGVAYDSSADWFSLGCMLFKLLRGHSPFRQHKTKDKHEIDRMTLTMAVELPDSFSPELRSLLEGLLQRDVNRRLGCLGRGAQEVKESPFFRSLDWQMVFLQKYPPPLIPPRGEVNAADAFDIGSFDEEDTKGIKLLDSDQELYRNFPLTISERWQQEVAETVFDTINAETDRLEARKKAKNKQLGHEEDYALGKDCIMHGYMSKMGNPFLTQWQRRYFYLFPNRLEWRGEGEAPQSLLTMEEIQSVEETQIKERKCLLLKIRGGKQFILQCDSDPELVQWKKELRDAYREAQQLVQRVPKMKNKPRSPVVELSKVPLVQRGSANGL
MEKK2 mut-MEK5 – MEK5 binding signal on mutant MEKK2 PB1, primary screen, biochemical, multiplex bead flow cytometry, Alexa488-MEK5 | Alexa488-MEK5 binding to MEKK2 mutant | percent response, % at 10 µM | 0.35% of 290,000 active | AID 1530, 2009; in the data active = percent response above about 24%, passing the limit was not always enough
MEKK2wt PB1 HTS – modulators of MEK5 binding to wildtype MEKK2, primary screen, biochemical, multiplex bead flow cytometry, Alexa488-MEK5; Mitogen-activated protein kinase kinase kinase 2 (Homo sapiens), Q9Y2U5; Alexa488-MEK5 binding to MEKK2 WT; actives lie on both sides; binding response (% of control), % at 10 µM; 1.1% of 290,000 active; in the data active = binding response below about 67% or above about 130%
MEKK3 PB1 HTS – modulators of MEKK3-MEK5 PB1 binding, primary screen, biochemical, wildtype MEKK3, multiplex bead flow cytometry, Alexa488-MEK5; binding response (% of control), % at 10 µM; Mitogen-activated protein kinase kinase kinase 3 (Homo sapiens), Q99759; AID 1529, 2009; bead-based flow cytometry, Alexa488-MEK5 binding to MEKK3; actives lie on both sides; 0 = blocked by unlabeled MEK5, 100 = vehicle; 1.4% of 290,000 active;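 active = binding response more than 3 SD above or below the average of its plate-row segment, actives on both sides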;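 also: Alexa488 bead fluorescence after subtracting the streptavidin-only scavenger bead signal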
Each line names hits and unclear results; the compound was inactive in the other large screens; ! = not confirmed by another sample; [ ] = remark or other dose. Only some compounds are listed: those with a hit (about 2.5% of all), similar ones and a draw of the others.

C=CCN1C(=O)c2ccc(C(=O)N(C)CC(=O)Nc3ccccc3Br)cc2C1=O	none
N#Cc1c(SCC(=O)Nc2nncs2)sc2c(O)cc(=O)[nH]c12	GRK2 aptamer HTS 41
CN(C)CCOc1ccccc1Cc1ccccc1	MEKK2wt PB1 HTS -18
Cc1cc(-c2csc(N)n2)c(C)n1CCC(C)C	MEKK2wt PB1 HTS 59
Cc1cc2cc(CNC(=O)c3ccc4c(c3)OCO4)ccc2[nH]1	MEKK2wt PB1 HTS -9.0
c1ccc2c(c1)-c1cccc3c1c-2cc1ccccc13	none (no result: MEKK2 mut-MEK5, MEKK2wt PB1 HTS, MEKK3 PB1 HTS)
O=C(Nc1ccccc1C(=O)O)c1cccc(C(=O)Nc2ccccc2C(=O)O)c1	none
O=C(COc1ccccc1Cl)Nc1ccc(N2CCCC2)cc1	GRK2 aptamer HTS 54
CCN(CC)S(=O)(=O)c1ccc(N2CCN(C)CC2)c(NC(=O)Nc2ccc(C)cc2)c1	MEKK2wt PB1 HTS 146
COc1ccc2c([N+](=O)[O-])c(Cl)[nH]c2c1	MEKK2wt PB1 HTS -6.0
COc1ccc(CN(C)CC(O)COC(c2ccc(OC)cc2)c2ccc(OC)cc2)cc1 (stereo not drawn)	MEKK2wt PB1 HTS 147
COc1ccc(-c2coc3cc4oc(=O)cc(-c5ccccc5)c4cc23)cc1F	MEKK3 PB1 HTS 132
O=C(Nc1ccccc1)Nc1cccc(C(F)(F)F)c1	none
Cc1ccc(/C=C2/SC(=S)N(C3CCCCC3)C2=O)o1	MEKK2wt PB1 HTS 56[inhibitor]
Cc1nc(SCC(=O)Nc2c(C)nn(C)c2C)c2cnn(-c3ccccc3)c2n1	none
CCOC(=O)/C(C#N)=N/Nc1ccc(S(=O)(=O)N2CCc3ccccc32)cc1	GRK2 aptamer HTS 82
CC[n+]1c(/C=C2/C=C(C)CC(C)(C)C2)sc2ccc(OC)cc21	none
C=CCN1C(=O)C(=O)N(Cc2nc3ccccc3s2)C1=O	none
Cc1ccccc1Nc1nc(N)c2ccccc2n1	MEKK2wt PB1 HTS 173, MEKK3 PB1 HTS 161
CCC(=O)Nc1nc(-c2ccc3c(c2)CC(C)N3S(C)(=O)=O)cs1 (stereo not drawn)	MEKK2wt PB1 HTS -1.0
Cn1c(NNC(=O)/C=C/c2ccc3c(c2)OCO3)cc(=O)n(C)c1=O	none
CC1(C)CC(=O)C2=C(C1)Nc1ccccc1NC2c1cccs1 (stereo not drawn)	none
O=C(CN1C(=O)c2ccccc2S1(=O)=O)NCc1ccc(F)cc1	MEKK3 PB1 HTS 72[inhibitor]
CCN1CCN(CCCNC(=O)c2ccc3c(c2)NC(=O)c2ccccc2S3)CC1	none
CCn1c(C)c(C)c2cc(C(=O)NCCCN3CCCCC3)ccc21	MEKK2 mut-MEK5 31, MEKK2wt PB1 HTS 1.0
COc1ccc(NC(=O)CSc2nc3nc(-c4cccs4)cc(C(F)(F)F)c3c(=O)[nH]2)c(OC)c1	none
O=C(CN1CCOCC1)Nc1cccc(C(=O)Nc2cccc(C(F)(F)F)c2)c1	none
CNc1nn(-c2cccc(Cl)c2)nc1N	MEKK2wt PB1 HTS -1.0
Cc1ccc(/C=C2\C(=O)Nc3ccccc32)o1	none
CC(C)Cc1nc2oc3c(N4CCN(CCO)CC4)ncnc3c2c2c1CCCC2	GRK2 aptamer HTS 45
Cc1cc(NC(=O)c2cc([N+](=O)[O-])cc([N+](=O)[O-])c2)n(-c2ccccc2)n1	MEKK2wt PB1 HTS 30
COc1ccc(N(CC(=O)NC2CCCCC2)C(=O)CNC(=O)c2cccs2)cc1OC	none
CC[n+]1c(/C=C/c2ccc(N(C)C)cc2)ccc2ccccc21	MEKK2wt PB1 HTS 4.0
CN(C)c1nc(-c2cn(CCC#N)c3ccccc23)cs1	MEKK2wt PB1 HTS -15
COc1ccc(S(N)(=O)=O)cc1C(=O)OCC1CCCCC1	none
COc1ccccc1S(=O)(=O)Cc1ccc(C(=O)NCCN(C)C)o1	none
CNC(=O)NNC(=O)c1csc(Cc2c(Cl)sc3ccc(Cl)cc23)n1	none
Cc1cc(SCC(=O)c2ccc3c(c2)OCO3)nc2ccccc12	MEKK2wt PB1 HTS 38
COc1ccc(-c2cc3ccccc3n2CC(O)CN2CCOCC2)cc1 (stereo not drawn)	none
CCCN(CCC)C(=O)C[n+]1cccc(/C=N/O)c1	GRK2 aptamer HTS 49
O=C(Nc1ccccc1F)c1ccncc1	none
CC(C)c1ccc(S(=O)(=O)c2nnn3c2nc(NCC2CCCO2)c2ccccc23)cc1 (stereo not drawn)	none
CN(C)CCCN(C(=O)c1ccc([N+](=O)[O-])s1)c1nc2cc3c(cc2s1)OCCO3	GRK2 aptamer HTS 71
O=C(NCCCn1ccnc1)/C(=C\c1cccs1)NC(=O)c1ccco1	GRK2 aptamer HTS 41
OC(CNCCc1ccc(C(F)(F)F)cc1)COc1cccc2ccccc12 (stereo not drawn)	MEKK2wt PB1 HTS 156
CC(C)CCN1CCC(N)=NC1=O	MEKK2 mut-MEK5 534, MEKK2wt PB1 HTS 422 (no result: GRK2 aptamer HTS)
Cc1cccc(/C=C2/Sc3ccc(C(=O)NCCN4CCCC4)cc3NC2=O)c1	MEKK2 mut-MEK5 46, MEKK2wt PB1 HTS 183
O=C(Nc1ccccc1)c1ccc(-c2ccc(Br)cc2)o1	none
COc1cc(OC)c2c(C)cc(=O)oc2c1C(CCN1CCOCC1)c1ccc(N(C)C)cc1 (stereo not drawn)	none (no result: GRK2 aptamer HTS)
O=[N+]([O-])c1ccc(N/N=C/c2ccc[nH]2)cc1	MEKK2wt PB1 HTS -1.0
CCCCNC(=O)c1cccc(C(=O)NCCCC)c1	none
O=C(Nc1ccc(OC(=O)c2ccco2)cc1)c1ccco1	none
CCCCCOc1ccc(Cn2ccnc2)cc1[N+](=O)[O-]	none
CN1CCN(c2ccc(NC(=S)NC(=O)c3cccc4c(Br)cccc34)cc2)CC1	MEKK2wt PB1 HTS 173
CN(C)CCCN(C(=O)c1ccc(C(=O)c2ccccc2)cc1)c1nc2ccc(F)cc2s1	MEKK2wt PB1 HTS 174
CCn1c(C)c(C)c2cc(C(=O)NCCN3CCCCCC3)ccc21	MEKK2wt PB1 HTS 145
COc1ccc(C(=O)N(c2ccc(OC)cc2)S(=O)(=O)c2cccs2)cc1	none
COc1cc(OC)c2c(-c3ccccc3)cc(=O)oc2c1C(CC(=O)N1CCN(c2ccccc2)CC1)c1ccc2c(c1)OCO2 (stereo not drawn)	MEKK2wt PB1 HTS 145, MEKK3 PB1 HTS 131 (no result: GRK2 aptamer HTS)
COc1ccc(NC(=O)c2[nH]ncc2[N+](=O)[O-])cc1	none
